In PubChem BioAssay AID827 (SRMLSC, 2007):
Among all 140,000 compounds or so, about 1,700 (1.2%) were called active. The sample holds actives, similar compounds and a random draw of the others, so the mix is not that of the screen. A number with no mark means an inactive call.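 Rule for the calls: active = viability at or below a set limit, 4 SD under the median of all tested compounds (cut at about 3.7% in these data); inactive = the rest.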

Assay: viability loss in PTEN-deleted colon tumor cells – cell-based, HCT116, CellTiter-Glo, primary screen (AID 827);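 note: PTEN knockout HCT116 line with beta catenin targeted HCT116 as companion control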
Conditions: HCT116 PTEN-null viability, 60 h, at 10 µM, hits give low values

Compound | viability
N#Cc1ccc(C(=O)Nc2nc(-c3cccs3)c(C(=O)C(F)(F)F)s2)cc1 | 40.3%
Cc1cccc(NC(=O)CSc2nc3[nH]ncc3c(=O)[nH]2)c1 | 90.2%
CCCNC(=O)NC(=O)COC(=O)CC(NC(N)=O)c1ccc(Cl)cc1 (configuration not stated) | 103%
COc1cc(NS(=O)(=O)c2ccccc2)ccc1-n1nc(C)cc1C | 94.5%
COC(=O)C(NC(=O)c1ccc(OC)cc1)(Nc1ncc(S(=O)(=O)c2ccc([N+](=O)[O-])cc2)s1)C(F)(F)F (configuration not stated) | 72.2%
CC(C)n1c(C(O)c2ccccc2)nc2ccccc21 (configuration not stated) | 101%
CNC(=S)N/N=C/c1cn(Cc2ccc(C)cc2)c2ccccc12 | 49.9%
CC(C)/C=N/NC(=O)c1cc(Br)ccc1O | 89%
O=C(NCc1ccc(Cl)c(Cl)c1)c1cccnc1 | 100%
O=C(Nc1cc(C(F)(F)F)ccc1Cl)C(=O)N1CCCCC1 | 91.1%
Cc1cc(F)ccc1S(=O)(=O)N1CCCOC1CNC(=O)C(=O)NCCC1=CCCCC1 (configuration not stated) | 93.5%
COc1ccc(/C=C2/C(=O)OCc3cc(OC)c(OC)cc32)c(OC)c1 | 71.4%
O=C(CN1CCN(S(=O)(=O)c2ccc(Br)cc2)CC1)Nc1ccccc1C(=O)c1ccccc1 | 64.5%
CCOc1ccc(S(=O)(=O)N(CC(=O)NCC(F)(F)F)Cc2ccco2)cc1 | 99.2%
Cc1cc(Cl)ccc1NC(=S)N1CCC(C(N)=O)(N2CCCCC2)CC1 | 88.6%
Cc1cccc2cc(CN(Cc3cccs3)C(=S)NCc3ccco3)c(=O)[nH]c12 | 72.6%
Oc1c(CN2CCN(c3ccc(F)cc3)CC2)cc(Cl)c2cccnc12 | 4.32%
COc1cccc(/C=N\NC(=O)C2=NNC(=O)C2C)c1O (configuration not stated) | 48.4%
CCOC(=O)C1=C(c2ccc(OC)cc2)C(=O)c2ccccc2C1=O | 1.48% (active)
C=CCNC(=O)c1ccccc1NC(=O)c1ccc(Cl)c(S(=O)(=O)Nc2cccc(C)c2C)c1 | 55.4%
CC(=O)c1c(C)[nH]c(C(=O)OCC(=O)Nc2sc3c(c2C#N)CCCC3)c1C | 66.9%
O=C1CCCCC(=O)c2ccccc2N1 | 97.7%
Cc1ccc2sc(NNC(=O)c3ccc4c(c3)OCCO4)nc2c1C | 68.3%

Compound | viability
CCOC(=O)c1c(C)[nH]c2c1-c1ccccc1C(=O)C2=O | 1.66% (active)
Cc1ccc(-c2nn(-c3ccccc3)cc2C(=O)Nc2cccc(S(=O)(=O)N3CCOCC3)c2)cc1 | 89.5%
CCCCOc1ccc(C(=O)NN2CCN(C)CC2)cc1 | 102%
Cc1ccc(S(=O)(=O)N2CCN(CC(=O)N/N=C/c3cc([N+](=O)[O-])ccc3Cl)CC2)cc1 | 74.4%
CC(CNc1ccc([N+](=O)[O-])c2cccnc12)Nc1c([N+](=O)[O-])cc(C(F)(F)F)cc1[N+](=O)[O-] (configuration not stated) | 62.8%
CCCCCC(=O)Nc1ccc(C(=O)N/N=C/c2ccc([N+](=O)[O-])cc2)cc1 | 1.62% (active)
Cc1coc2c(O)cc3c(c12)OC1(N2CCCCC2)C(=O)NCCCC31 (configuration not stated) | 2.96% (active)
COc1cc(NC(=O)Nc2ccc(C)cc2)cc([N+](=O)[O-])c1 | 79.8%
CC1=CC(C)(C)Nc2ccc(OC(=O)CN3C(=O)C4CCCCC4C3=O)cc21 (configuration not stated) | 0.76% (active)
COc1ccc(C(CCN(Cc2ccc(OC)c(OC)c2)C(=O)CCl)c2ccccc2)cc1 (configuration not stated) | 1.54% (active)
CC1(C)C2CC=C(/C=N/NC(=O)c3ccc(Cl)cc3)C1C2 (configuration not stated) | 90.5%
O=C(Nc1ccc2c(c1)OCCO2)c1ccncc1 | 94.3%
O=[N+]([O-])c1ccc(N2CCN(S(=O)(=O)c3ccccc3)CC2)cc1N1CCc2ccccc2C1 | 89.4%
O=C(NNc1ccccc1Cl)C(O)(c1cccc(C(F)(F)F)c1)c1cccc(C(F)(F)F)c1 | 1.89% (active)
CCn1cc(/C=C2/SC(=S)NC2=O)c(C)n1 | 103%
CCOC(=O)C1=C(C)N=c2s/c(=C\C(=O)OC)c(=O)n2C1c1ccc(OC)cc1 (configuration not stated) | 95.2%
CC(C)(C)C1CCC(OC(=O)CCC(=O)Nc2ccccc2)CC1 (configuration not stated) | 87%
COc1cc(/C=C2\SC(=S)N(Nc3ncc(C(F)(F)F)cc3Cl)C2=O)cc(OC)c1OC | 88.8%
CCn1c(/C=N/NC(=O)c2ccc(OC)cc2)nc2ccccc21 | 14.3%
COc1ccc2nc(Nc3nc4cc5c(cc4s3)OCCO5)sc2c1 | 94.9%
CSc1nc(-c2ccccc2)nc(C(Cl)Cl)n1 | 2.06% (active)
CCOc1cc(N2CCOCC2)c(OCC)cc1NC(=O)COC(=O)[C@H](Cc1c[nH]c2ccccc12)NC(C)=O | 93.5%
Cc1ccc(C(=O)NCC2CCCO2)o1 (configuration not stated) | 101%

Compound | viability
COC(=O)c1c(NC(=O)CN2CCN(S(=O)(=O)c3ccccc3[N+](=O)[O-])CC2)sc2c1CCC(C)C2 (configuration not stated) | 93.5%
Nc1nnc(SCC(=O)Nc2ccc3nc(SCC(=O)Nc4ccccc4)sc3c2)s1 | 72.2%
CC1CCN(c2ccc(C(=O)Nc3nnc(C4CC4)s3)cc2[N+](=O)[O-])CC1 | 96.1%
CCCc1cc(-c2nc(-c3ccc(C)cc3)cs2)ccn1 | 26.2%
COc1ccc(O[C@H]2C=C[C@@H](c3ccccc3)O[C@@H]2CO/N=C/C[C@@H]2C=C[C@H](OC(C)=O)[C@@H](COC(C)=O)O2)cc1 | 85%
CN(C)S(=O)(=O)c1cc(NC(=O)CN2C(=O)NC3(CCCc4ccccc43)C2=O)ccc1Cl (configuration not stated) | 59.3%
Cc1ccc(C)c2[nH]c(=O)c(CCNC(=O)c3cccs3)cc12 | 85.5%
CCN(CC)S(=O)(=O)c1ccc(C)c(NC(=O)COc2ccc(Br)cc2Cl)c1 | 84.6%
CCc1nnc(NC(=O)[C@@H](NC(=O)c2cccc(C)c2)C(C)C)s1 | 80.8%
Cc1ccc(S(=O)(=O)N2CCC(C(=O)N[C@@H](C)C(=O)NCc3ccco3)CC2)cc1 | 102%
O=C(NCCc1ccccc1)C1CCC(Cn2c(=O)c3ccccc3n(Cc3cccnc3)c2=O)CC1 (configuration not stated) | 63.7%
COc1ccccc1N1CCN(C(=O)CN(Cc2ccc(Cl)cc2)S(C)(=O)=O)CC1 | 68.5%
Cn1cc([N+](=O)[O-])c(C(=O)Nc2ccc3c(c2)OCCO3)n1 | 3.52% (active)
COC(=O)CN1C(C)=Nc2ccc(Br)cc2C1c1ccccc1 (configuration not stated) | 0.62% (active)
CCN(CC)CCn1c(/N=C/c2cc(Br)ccc2O)nc2ccccc21 | 94%
O=C(CCCN1C(=O)/C(=C/c2ccco2)SC1=S)Nc1ccccc1 | 24%
O=C(/C=C/c1ccc(Cl)cc1Cl)NCc1ccco1 | 96.5%
CC(=O)NC1C(OCc2ccccc2)OC(COC(C)=O)C(OC(C)=O)C1OC(C)=O (configuration not stated) | 96.9%
CC(Nc1nc(N2CCCC2)nc2ccccc12)c1ccccc1 (configuration not stated) | 2.77% (active)
O=C(NCc1ccc2c(c1)OCO2)c1ccc2c(c1)C(=O)N(CC1CCCO1)C2=O (configuration not stated) | 1.19% (active)
NC1=C([N+](=O)[O-])C(c2ccccc2)C2=C(CCCC2=O)O1 (configuration not stated) | 95.7%
CCC(C)(NC(=O)c1ccccn1)C(=O)NC1CCCCC1 (configuration not stated) | 105%
COc1ccccc1N1N=C(c2cccs2)CC1c1ccccc1 (configuration not stated) | 65%

Compound | viability
CC(=O)N1CCN(c2cccc(C)c2C)CC1 | 98%
Cc1ccc(-n2[nH]c(C)c(/C=N/NC(=O)c3cccc([N+](=O)[O-])c3)c2=O)cc1C | 2.5% (active)
COc1ccc(Nc2cc(C)nc(-n3nc(C)cc3C)n2)cc1 | 18.6%
COC(=O)CN1C(=O)C(O)=C(C(C)=O)C1c1ccc([N+](=O)[O-])cc1 (configuration not stated) | 96.7%
C=CCNC(=O)COC(=O)c1ccccc1C(=O)N(C)C1CCCCC1 | 92.8%
Cc1ccc(C(=O)N2CC(=O)Nc3ccccc32)o1 | 100%
Cc1nc2ccccc2cc1O | 103%
Cc1cc(Br)ccc1NC(=O)C1CCCO1 (configuration not stated) | 97.1%
CCCC(NS(=O)(=O)c1ccc(OC)cc1)C(=O)O (configuration not stated) | 91.3%
COc1cc(NC(=O)COC(=O)CSc2ccc3ccccc3c2)c(C)cc1[N+](=O)[O-] | 96.9%
Cc1ccc(/C=N\n2c(-c3ccccc3)n[nH]c2=S)s1 | 109%
O=C(CC(O)(C(F)(F)F)C(F)(F)F)Nc1ccc(Cl)c(Cl)c1 | 2.05% (active)
NS(=O)(=O)c1ccc(CCNC(=S)Nc2ccc(S(N)(=O)=O)cc2)cc1 | 96.8%
CCOC(=O)c1c(/N=C/c2cc(C)ccc2O)sc2c1CCC2 | 91.9%
O=C(/C=C/c1ccccc1)c1ccccc1O | 83.3%
Cc1cccc(C(=O)OCC(=O)Nc2sc3c(c2C#N)CCC3)c1 | 95.8%
COc1cccc(/C=N/Nc2ncc(C(F)(F)F)cc2Cl)c1O | 2.37% (active)
O=C(Nc1ccccc1)/C(=C/c1ccc([N+](=O)[O-])cc1)NC(=O)c1ccccc1 | 95.2%
Cc1cccc(C)c1NC(=O)C(c1ccccc1)N1CC(=O)Nc2ccccc21 (configuration not stated) | 66%
COc1ccc2nc(Nc3nc4ccc(NC(C)=O)cc4s3)sc2c1 | 1.64% (active)
CC(C)CC[n+]1ccn(C2=C([O-])c3ccccc3C(=O)/C2=N\S(=O)(=O)c2ccccc2)c1 | 3.35% (active)
COc1ccccc1C(=O)Nn1c(-c2cccs2)nc2ccccc2c1=O | 95%
Cc1noc(COc2ccccc2OCC(O)CNC(C)(C)C)n1 (configuration not stated) | 98.8%
